Results: PubChem BioAssay AID2081 (NMMLSC, 2009)
Active and inactive are the calls of the source. How the calls were made is not given here.

Target: Bcl-2-like protein 2 (Homo sapiens) (UniProt Q92843)
Assay: inhibitors of Bim binding to Bcl-W, confirmation, biochemical, multiplexed, bead-based flow cytometry, HTS hits (AID 2081)
Details: Bim-Bcl-W binding displacement; series mostly up to 100 µM

Sequence of Bcl-2-like protein 2 (Homo sapiens) (Q92843 whole entry, looked up): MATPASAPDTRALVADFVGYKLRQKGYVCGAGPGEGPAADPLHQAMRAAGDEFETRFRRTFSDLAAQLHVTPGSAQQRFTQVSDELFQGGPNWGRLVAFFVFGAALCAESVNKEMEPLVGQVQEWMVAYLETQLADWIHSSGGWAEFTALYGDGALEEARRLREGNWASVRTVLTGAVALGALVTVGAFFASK

outcome, inactive:
Cc1ccc(-c2nc3c(c(=O)[nH]c(=O)n3Cc3ccccc3)n2C)o1
O=[N+]([O-])c1c(NCCCO)cc(Sc2nc3ccccc3s2)c2nonc12
S=c1[nH]cc(-c2ccccc2)n1-c1ccccc1
CC(=O)Nc1ccc(-n2cc(-c3ccccc3)[nH]c2=S)cc1
Cc1ccc(C=NNC(=O)CSc2nnc(-c3ccc(Cl)cc3)n2-c2ccccc2)o1
Cc1ccc(-c2cc(C(=O)Nc3nccs3)c3ccccc3n2)o1
COc1cc(CNc2ccc3[nH]c(=O)[nH]c3c2)cc(Br)c1OCC(=O)NC(C)(C)C
C=CS(=O)(=O)c1sc(Cl)c(N2CCOCC2)c1[N+](=O)[O-]
O=C(Nc1nnc(COc2ccc(Cl)cc2)s1)c1ccco1
O=C1C(Cl)=C(N2CCN(c3ccccc3[N+](=O)[O-])CC2)C(=O)c2ccccc21
CCN1C(=O)/C(=C\C=C2/C=CC=CN2CC)SC1=S
CCN(CC)c1ccc(NC(=O)c2ccccc2Br)cc1S(=O)(=O)Nc1ccccc1OC
Cc1ccc(-c2cc(-c3ccc(F)cc3)c(C#N)c(N)n2)o1
O=C1c2ccccc2C(=O)N1CN(C(=O)COc1ccc(Cl)cc1Cl)c1cccc(F)c1
CCN(CC)c1ccc(NC(=O)c2ccccc2F)cc1S(=O)(=O)Nc1ccccc1OC
Cc1cc(-c2cc(-c3ccc(Cl)cc3)nc(N)c2C#N)co1
COc1ccccc1-n1c(-c2ccccc2)c[nH]c1=S
COc1ccc(N2C(=O)C(Cl)=C(NC3C(=O)N(c4ccccc4)N(C)C3C)C2=O)cc1 (stereo unspecified)
CNC(CC(=O)c1ccc([N+](=O)[O-])cc1)C(Cl)(Cl)Cl (stereo unspecified)
CCN(CC)c1ccc(NC(=O)COc2ccccc2C)cc1S(=O)(=O)Nc1ccccc1OC
O=c1c2c(n3nnnc3n1Cc1ccccc1)-c1ccccc1CC21CCCC1
Cc1ccc(-c2cc(-c3ccc(C)o3)nc(N)c2C#N)cc1
CCN(CC)C(=O)COC(=O)c1cc(-c2ccco2)nc2ccccc12
COc1ccc(N2C(=O)C(Cl)=C(Oc3cccc(OC)c3)C2=O)cc1
CN(CCO)c1cc(Sc2nc3ccccc3s2)c2nonc2c1[N+](=O)[O-]
O=C1/C(=C\c2ccco2)NC(=S)N1c1ccccc1
